# Data from article PMC7862700, “An all-to-all approach to the identification of sequence-specific readers for epigenetic DNA modifications on cytosine”.
# Key:
# Experiment in all cases: DAPPL (digital affinity profiling via proximity ligation, sequencing); 10 mM Tris-HCl pH 7.5, 50 mM NaCl, 1 mM DTT, 4% glycerol, room temperature, 30 min; GST-TFs on glutathione beads, 16-mer random dsDNA library, 0.1% formaldehyde crosslink after washing; high values mean tight binding
# FLI1 = target: T1, FLI1 (Homo sapiens, UniProt Q01543 1-452); conditions: protein: recombinant; tags: N-terminal GST; dsDNA, one strand shown
# T1 sequence: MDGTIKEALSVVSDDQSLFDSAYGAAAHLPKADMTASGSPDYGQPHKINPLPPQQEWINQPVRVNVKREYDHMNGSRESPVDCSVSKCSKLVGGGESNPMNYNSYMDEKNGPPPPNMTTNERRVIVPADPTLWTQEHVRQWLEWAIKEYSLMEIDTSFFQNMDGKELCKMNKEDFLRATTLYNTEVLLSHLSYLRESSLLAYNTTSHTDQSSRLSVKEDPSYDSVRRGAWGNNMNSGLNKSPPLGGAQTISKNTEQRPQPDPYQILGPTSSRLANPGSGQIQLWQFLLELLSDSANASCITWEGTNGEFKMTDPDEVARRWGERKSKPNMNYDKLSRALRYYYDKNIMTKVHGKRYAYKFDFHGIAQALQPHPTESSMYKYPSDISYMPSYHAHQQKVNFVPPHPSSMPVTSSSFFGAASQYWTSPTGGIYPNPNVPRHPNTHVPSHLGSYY
# Method in brief: (§1)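 Binding signal is given per hexamer as its read frequency for a factor divided by its frequency in the tag-only sample. GST-fused human transcription factors were expressed in yeast, captured on glutathione beads, barcoded with DNA and pooled with that sample, then incubated with 200 nmole of a 16-mer random double-stranded DNA library in Tris/NaCl/DTT/glycerol buffer for 30 min at room temperature. The pools were then washed, crosslinked, proximity-ligated, amplified by PCR and sequenced on an Illumina NextSeq500.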
# ELK1 = target: T2, ELK1 (Homo sapiens, UniProt P19419 1-428); conditions: protein: recombinant; tags: N-terminal GST; dsDNA, one strand shown
# T2 sequence: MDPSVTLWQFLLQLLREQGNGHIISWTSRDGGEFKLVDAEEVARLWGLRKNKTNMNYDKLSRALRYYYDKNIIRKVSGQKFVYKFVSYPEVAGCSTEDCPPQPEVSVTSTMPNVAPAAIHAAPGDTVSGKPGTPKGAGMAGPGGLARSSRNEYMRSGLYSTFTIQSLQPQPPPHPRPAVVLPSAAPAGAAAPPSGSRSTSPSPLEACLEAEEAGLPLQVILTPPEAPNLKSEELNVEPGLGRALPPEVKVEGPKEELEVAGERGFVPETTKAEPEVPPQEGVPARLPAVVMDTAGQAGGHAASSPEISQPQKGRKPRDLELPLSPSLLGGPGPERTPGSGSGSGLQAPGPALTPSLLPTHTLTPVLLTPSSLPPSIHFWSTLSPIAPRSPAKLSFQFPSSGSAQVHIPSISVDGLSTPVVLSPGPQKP
# Method in brief: as §1
# GABPA = target: T3, GABPA (Homo sapiens, UniProt Q06546 1-454); conditions: protein: recombinant; tags: N-terminal GST; dsDNA, one strand shown
# T3 sequence: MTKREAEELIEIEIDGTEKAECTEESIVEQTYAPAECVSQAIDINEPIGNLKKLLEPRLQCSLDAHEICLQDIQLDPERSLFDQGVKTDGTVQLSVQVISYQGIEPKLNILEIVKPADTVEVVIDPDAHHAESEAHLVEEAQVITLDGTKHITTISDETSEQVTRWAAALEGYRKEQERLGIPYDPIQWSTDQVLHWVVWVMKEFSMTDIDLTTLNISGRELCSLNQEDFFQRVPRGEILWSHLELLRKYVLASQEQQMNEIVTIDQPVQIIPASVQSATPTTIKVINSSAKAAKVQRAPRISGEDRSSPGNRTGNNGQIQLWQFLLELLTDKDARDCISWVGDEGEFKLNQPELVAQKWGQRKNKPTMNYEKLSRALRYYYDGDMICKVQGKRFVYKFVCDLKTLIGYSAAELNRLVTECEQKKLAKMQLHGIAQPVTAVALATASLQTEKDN
# Method in brief: as §1
# ERG = target: T4, ERG (Homo sapiens, UniProt P11308 1-479); conditions: protein: recombinant; tags: N-terminal GST; dsDNA, one strand shown
# T4 sequence: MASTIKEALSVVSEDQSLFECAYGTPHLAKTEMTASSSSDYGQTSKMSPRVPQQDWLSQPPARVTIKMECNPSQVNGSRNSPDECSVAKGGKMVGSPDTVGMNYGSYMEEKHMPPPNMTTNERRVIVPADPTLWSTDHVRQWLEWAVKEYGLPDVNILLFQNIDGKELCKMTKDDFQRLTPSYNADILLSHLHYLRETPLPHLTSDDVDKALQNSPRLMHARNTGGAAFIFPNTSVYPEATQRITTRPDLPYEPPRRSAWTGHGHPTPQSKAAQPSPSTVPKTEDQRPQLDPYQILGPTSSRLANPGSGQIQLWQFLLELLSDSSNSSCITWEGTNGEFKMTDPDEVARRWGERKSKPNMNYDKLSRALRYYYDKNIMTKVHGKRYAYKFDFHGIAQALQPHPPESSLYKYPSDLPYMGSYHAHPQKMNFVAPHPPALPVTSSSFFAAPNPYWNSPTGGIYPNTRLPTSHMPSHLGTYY
# Method in brief: as §1
# ELF1 = ELF1 (Homo sapiens, UniProt P32519 1-619); conditions: protein: recombinant; tags: N-terminal GST; dsDNA, one strand shown
# Method in brief: as §1
# EHF = target: T5, EHF (Homo sapiens, UniProt Q9NZC4 1-300); conditions: protein: recombinant; tags: N-terminal GST; dsDNA, one strand shown
# T5 sequence: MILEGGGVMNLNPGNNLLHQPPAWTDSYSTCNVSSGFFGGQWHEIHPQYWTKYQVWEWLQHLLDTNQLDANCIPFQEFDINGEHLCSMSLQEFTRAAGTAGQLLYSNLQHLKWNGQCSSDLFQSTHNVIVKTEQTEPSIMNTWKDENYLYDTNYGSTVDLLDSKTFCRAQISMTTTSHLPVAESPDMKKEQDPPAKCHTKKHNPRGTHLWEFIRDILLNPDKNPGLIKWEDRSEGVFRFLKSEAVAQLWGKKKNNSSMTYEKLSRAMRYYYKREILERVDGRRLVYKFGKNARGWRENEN
# Method in brief: as §1
# SPI1 = SPI1 (Homo sapiens, UniProt P17947 1-270); conditions: protein: recombinant; tags: N-terminal GST; dsDNA, one strand shown
# Method in brief: as §1
# SPIB = SPIB (Homo sapiens, UniProt Q01892 1-262); conditions: protein: recombinant; tags: N-terminal GST; dsDNA, one strand shown
# Method in brief: as §1
# ELK3 = target: T6, ELK3 (Homo sapiens, UniProt P41970 1-407); conditions: protein: recombinant; tags: N-terminal GST; dsDNA, one strand shown
# T6 sequence: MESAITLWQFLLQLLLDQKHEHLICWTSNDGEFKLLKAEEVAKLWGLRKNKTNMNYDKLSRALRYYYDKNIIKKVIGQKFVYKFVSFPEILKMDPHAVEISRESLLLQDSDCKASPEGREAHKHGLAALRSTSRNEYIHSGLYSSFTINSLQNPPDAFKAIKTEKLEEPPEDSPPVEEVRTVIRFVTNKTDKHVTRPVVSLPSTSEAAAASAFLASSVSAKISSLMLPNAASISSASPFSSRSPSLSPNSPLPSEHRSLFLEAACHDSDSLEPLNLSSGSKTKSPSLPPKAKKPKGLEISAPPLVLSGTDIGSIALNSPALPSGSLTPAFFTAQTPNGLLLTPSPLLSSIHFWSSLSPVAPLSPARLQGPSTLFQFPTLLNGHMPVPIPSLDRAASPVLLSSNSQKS
# Method in brief: as §1
# FEV = target: T7, FEV (Homo sapiens, UniProt Q99581 1-238); conditions: protein: recombinant; tags: N-terminal GST; dsDNA, one strand shown
# T7 sequence: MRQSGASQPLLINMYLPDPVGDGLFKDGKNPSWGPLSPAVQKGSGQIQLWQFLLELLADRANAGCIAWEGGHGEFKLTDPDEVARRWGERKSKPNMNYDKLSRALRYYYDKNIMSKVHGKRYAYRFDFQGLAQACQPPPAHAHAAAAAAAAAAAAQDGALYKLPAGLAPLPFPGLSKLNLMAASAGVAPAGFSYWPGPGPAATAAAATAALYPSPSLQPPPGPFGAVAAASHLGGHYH
# Method in brief: as §1
# ETV5 = ETV5 (Homo sapiens, UniProt P41161 1-510); conditions: protein: recombinant; tags: N-terminal GST; dsDNA, one strand shown
# Method in brief: as §1
# HSF1 = HSF1 (Homo sapiens, UniProt Q00613 1-529); conditions: protein: recombinant; tags: N-terminal GST; chain copies: 3; dsDNA, one strand shown
# Method in brief: as §1
# SPIC = target: T8, SPIC (Homo sapiens, UniProt Q8N5J4 1-248); conditions: protein: recombinant; tags: N-terminal GST; dsDNA, one strand shown
# T8 sequence: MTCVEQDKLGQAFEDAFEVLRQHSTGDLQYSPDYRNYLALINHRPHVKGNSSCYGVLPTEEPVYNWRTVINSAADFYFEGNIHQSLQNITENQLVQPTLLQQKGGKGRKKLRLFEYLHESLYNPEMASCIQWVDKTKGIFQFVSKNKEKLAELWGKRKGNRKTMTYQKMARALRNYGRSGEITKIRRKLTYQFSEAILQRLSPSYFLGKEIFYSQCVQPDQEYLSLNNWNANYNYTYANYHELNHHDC
# Method in brief: as §1
# ELF4 = ELF4 (Homo sapiens, UniProt Q99607 1-663); conditions: protein: recombinant; tags: N-terminal GST; dsDNA, one strand shown
# Method in brief: as §1
# ELK4 = target: T9, ELK4 (Homo sapiens, UniProt P28324-2 1-405); conditions: protein: recombinant; tags: N-terminal GST; dsDNA, one strand shown
# T9 sequence: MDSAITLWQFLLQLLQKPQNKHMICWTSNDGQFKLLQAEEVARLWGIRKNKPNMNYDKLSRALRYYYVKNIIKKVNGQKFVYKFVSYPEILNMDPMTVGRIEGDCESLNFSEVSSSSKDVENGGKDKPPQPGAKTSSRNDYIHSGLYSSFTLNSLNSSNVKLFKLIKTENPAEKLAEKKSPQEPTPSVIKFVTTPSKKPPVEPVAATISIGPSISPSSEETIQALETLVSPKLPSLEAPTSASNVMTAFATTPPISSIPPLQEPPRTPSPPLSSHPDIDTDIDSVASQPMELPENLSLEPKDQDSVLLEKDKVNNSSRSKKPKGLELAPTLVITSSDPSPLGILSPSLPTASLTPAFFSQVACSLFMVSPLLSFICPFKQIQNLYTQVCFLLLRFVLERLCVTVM
# Method in brief: as §1
# ETV2 = target: T10, ETV2 (Homo sapiens, UniProt O00321 1-342); conditions: protein: recombinant; tags: N-terminal GST; dsDNA, one strand shown
# T10 sequence: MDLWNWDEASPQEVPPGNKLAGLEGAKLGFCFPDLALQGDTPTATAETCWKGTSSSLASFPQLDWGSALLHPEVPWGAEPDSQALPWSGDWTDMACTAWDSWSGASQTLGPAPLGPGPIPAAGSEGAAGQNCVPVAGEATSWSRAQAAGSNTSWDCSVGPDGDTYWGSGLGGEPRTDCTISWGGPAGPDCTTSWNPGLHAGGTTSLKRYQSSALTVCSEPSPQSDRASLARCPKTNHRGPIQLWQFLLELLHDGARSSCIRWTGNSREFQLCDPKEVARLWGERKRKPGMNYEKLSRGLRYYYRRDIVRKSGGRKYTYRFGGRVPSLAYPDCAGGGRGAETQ
# Method in brief: as §1
# ELF3 = target: T11, ELF3 (Homo sapiens, UniProt P78545 1-371); conditions: protein: recombinant; tags: N-terminal GST; dsDNA, one strand shown
# T11 sequence: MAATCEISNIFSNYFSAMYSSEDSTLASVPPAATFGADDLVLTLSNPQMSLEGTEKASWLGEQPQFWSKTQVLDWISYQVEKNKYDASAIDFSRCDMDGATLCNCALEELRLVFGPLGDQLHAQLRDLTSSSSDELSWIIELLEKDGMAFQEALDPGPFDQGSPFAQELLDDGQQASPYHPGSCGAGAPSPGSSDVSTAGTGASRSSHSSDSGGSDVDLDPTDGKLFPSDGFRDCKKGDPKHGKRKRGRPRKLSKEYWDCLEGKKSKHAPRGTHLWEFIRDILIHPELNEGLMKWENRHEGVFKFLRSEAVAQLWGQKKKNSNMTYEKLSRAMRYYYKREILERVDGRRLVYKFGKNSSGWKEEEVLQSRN
# Method in brief: as §1
# CRX = CRX (Homo sapiens, UniProt O43186 1-299); conditions: protein: recombinant; tags: N-terminal GST; dsDNA, one strand shown
# Method in brief: as §1
# ETV1 = ETV1 (Homo sapiens, UniProt P50549 1-477); conditions: protein: recombinant; tags: N-terminal GST; dsDNA, one strand shown
# Method in brief: as §1
# Sequence of HSF1 (Q00613 whole entry): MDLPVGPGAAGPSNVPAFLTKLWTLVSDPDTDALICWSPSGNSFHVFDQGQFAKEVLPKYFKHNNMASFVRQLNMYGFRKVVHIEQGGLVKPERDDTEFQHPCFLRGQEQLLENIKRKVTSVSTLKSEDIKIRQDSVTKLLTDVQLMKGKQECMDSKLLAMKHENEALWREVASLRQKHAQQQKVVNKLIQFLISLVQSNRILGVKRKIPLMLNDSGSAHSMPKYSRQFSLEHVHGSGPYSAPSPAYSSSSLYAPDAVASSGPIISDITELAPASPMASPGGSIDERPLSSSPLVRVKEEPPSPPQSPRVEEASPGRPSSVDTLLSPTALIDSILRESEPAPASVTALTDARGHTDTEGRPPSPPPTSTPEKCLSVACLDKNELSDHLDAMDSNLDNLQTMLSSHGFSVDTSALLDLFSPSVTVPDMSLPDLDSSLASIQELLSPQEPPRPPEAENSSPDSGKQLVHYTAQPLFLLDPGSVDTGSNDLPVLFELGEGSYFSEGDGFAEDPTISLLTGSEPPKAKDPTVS
# Sequence of CRX (O43186 whole entry): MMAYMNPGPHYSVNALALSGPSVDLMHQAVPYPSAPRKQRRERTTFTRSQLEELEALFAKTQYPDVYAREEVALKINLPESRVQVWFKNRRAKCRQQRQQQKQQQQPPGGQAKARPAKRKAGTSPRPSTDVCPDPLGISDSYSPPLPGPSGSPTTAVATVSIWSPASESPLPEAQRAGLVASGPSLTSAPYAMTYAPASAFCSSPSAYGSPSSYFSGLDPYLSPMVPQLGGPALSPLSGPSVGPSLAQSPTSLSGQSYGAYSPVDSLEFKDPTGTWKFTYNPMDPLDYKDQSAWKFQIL
# Sequence of ELF1 (P32519 whole entry): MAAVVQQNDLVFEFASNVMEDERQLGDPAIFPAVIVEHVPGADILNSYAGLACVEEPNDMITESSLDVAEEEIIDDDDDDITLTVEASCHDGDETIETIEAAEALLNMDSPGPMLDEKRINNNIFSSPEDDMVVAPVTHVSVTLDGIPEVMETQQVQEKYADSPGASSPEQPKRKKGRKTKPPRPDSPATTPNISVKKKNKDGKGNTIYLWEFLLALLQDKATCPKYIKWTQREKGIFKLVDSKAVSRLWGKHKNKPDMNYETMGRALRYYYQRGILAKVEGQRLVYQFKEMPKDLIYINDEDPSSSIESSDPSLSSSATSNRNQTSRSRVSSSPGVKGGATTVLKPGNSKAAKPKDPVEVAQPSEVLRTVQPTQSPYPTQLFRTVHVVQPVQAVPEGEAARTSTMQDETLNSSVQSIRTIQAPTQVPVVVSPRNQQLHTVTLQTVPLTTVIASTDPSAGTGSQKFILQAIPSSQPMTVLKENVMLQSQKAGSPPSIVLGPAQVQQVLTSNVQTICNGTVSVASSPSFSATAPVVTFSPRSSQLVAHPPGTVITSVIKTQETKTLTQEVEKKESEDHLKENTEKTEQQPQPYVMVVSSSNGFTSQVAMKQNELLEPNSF
# Sequence of ETV5 (P41161 whole entry): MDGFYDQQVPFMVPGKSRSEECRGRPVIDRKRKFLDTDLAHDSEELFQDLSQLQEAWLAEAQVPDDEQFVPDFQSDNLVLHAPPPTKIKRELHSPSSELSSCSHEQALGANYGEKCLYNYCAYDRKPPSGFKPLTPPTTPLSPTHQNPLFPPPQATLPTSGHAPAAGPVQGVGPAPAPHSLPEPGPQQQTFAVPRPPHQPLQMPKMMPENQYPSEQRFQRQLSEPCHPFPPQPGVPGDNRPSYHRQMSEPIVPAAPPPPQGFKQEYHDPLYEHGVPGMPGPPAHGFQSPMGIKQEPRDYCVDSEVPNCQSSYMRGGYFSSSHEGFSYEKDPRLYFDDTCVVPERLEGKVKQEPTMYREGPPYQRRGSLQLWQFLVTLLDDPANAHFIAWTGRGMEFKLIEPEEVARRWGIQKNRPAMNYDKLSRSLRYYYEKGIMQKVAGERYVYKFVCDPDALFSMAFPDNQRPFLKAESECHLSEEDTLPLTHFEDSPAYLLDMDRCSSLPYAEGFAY
# Sequence of ETV1 (P50549 whole entry): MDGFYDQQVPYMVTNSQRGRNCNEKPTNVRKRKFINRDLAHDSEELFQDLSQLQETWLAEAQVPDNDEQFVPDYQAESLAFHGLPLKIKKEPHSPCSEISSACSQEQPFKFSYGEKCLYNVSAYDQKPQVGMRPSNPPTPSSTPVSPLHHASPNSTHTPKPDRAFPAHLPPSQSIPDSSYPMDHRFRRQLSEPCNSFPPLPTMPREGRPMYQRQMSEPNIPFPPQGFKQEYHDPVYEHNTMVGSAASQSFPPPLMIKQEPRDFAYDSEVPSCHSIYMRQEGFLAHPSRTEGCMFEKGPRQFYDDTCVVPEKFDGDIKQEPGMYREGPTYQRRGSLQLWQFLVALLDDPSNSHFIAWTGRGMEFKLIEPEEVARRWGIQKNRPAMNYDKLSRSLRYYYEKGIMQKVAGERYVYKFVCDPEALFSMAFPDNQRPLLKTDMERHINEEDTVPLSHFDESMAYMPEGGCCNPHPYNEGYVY
# Sequence of SPIB (Q01892 whole entry): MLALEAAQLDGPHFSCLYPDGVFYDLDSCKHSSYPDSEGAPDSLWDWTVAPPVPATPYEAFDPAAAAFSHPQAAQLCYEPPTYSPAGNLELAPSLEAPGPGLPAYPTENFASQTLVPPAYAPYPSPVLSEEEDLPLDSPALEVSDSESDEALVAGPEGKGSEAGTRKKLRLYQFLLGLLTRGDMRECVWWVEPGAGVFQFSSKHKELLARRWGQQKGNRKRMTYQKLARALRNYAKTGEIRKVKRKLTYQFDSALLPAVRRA
# Sequence of ELF4 (Q99607 whole entry): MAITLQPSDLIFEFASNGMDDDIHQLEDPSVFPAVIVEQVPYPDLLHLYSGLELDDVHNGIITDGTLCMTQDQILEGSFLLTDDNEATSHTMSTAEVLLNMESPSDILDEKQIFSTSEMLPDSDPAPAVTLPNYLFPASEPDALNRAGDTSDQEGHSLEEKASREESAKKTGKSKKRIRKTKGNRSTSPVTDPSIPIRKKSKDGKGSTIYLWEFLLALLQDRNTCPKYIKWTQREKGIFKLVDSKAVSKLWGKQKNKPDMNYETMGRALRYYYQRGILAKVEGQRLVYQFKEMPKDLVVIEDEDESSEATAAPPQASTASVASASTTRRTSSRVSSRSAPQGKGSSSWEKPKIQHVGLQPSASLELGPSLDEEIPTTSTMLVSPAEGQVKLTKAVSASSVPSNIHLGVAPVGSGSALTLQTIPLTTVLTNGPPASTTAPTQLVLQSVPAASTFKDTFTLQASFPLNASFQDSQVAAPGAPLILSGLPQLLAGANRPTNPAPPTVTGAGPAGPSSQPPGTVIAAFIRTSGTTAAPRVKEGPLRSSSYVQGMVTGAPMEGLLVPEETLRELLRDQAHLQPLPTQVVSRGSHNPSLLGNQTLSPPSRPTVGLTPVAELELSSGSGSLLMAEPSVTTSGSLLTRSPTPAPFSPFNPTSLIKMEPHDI
sequence,measurement,setting,value
ATTGGT,binding signal,FLI1,"1.31 fold enrichment (6-mer frequency, TF over GST control)"
same,binding signal,ELK1,"1.34 fold enrichment (6-mer frequency, TF over GST control)"
same,binding signal,GABPA,"1.14 fold enrichment (6-mer frequency, TF over GST control)"
same,binding signal,ERG,"1.19 fold enrichment (6-mer frequency, TF over GST control)"
same,binding signal,ELF1,"1.22 fold enrichment (6-mer frequency, TF over GST control)"
same,binding signal,EHF,"1.28 fold enrichment (6-mer frequency, TF over GST control)"
same,binding signal,SPI1,"1.25 fold enrichment (6-mer frequency, TF over GST control)"
same,binding signal,SPIB,"1.33 fold enrichment (6-mer frequency, TF over GST control)"
same,binding signal,ELK3,"1.33 fold enrichment (6-mer frequency, TF over GST control)"
same,binding signal,FEV,"1.21 fold enrichment (6-mer frequency, TF over GST control)"
same,binding signal,ETV5,"1.29 fold enrichment (6-mer frequency, TF over GST control)"
same,binding signal,HSF1,"1.12 fold enrichment (6-mer frequency, TF over GST control)"
same,binding signal,SPIC,"1.24 fold enrichment (6-mer frequency, TF over GST control)"
same,binding signal,ELF4,"1.27 fold enrichment (6-mer frequency, TF over GST control)"
same,binding signal,ELK4,"1.19 fold enrichment (6-mer frequency, TF over GST control)"
same,binding signal,ETV2,"1.01 fold enrichment (6-mer frequency, TF over GST control)"
same,binding signal,ELF3,"1.14 fold enrichment (6-mer frequency, TF over GST control)"
same,binding signal,CRX,"1.2 fold enrichment (6-mer frequency, TF over GST control)"
same,binding signal,ETV1,"1.29 fold enrichment (6-mer frequency, TF over GST control)"
